According to PubChem BioAssay (NCATS):
Results filed as inconclusive are left out. The source made the active and inactive calls. The call rests on the fitted dose curve; in most records, active means well fitted curve in the direction sought with a large enough effect; inconclusive means small, poorly fitted or top-dose-only effect, or another doubt; inactive means no such curve, though single readings can be large; an effect the other way counts as inactive or inconclusive.

Columns and labels:
[1] = target: Rap guanine nucleotide exchange factor 3 (Homo sapiens) (UniProt O95398); test: Confirmatory qHTS for antagonist of cAMP-regulated guanine nucleotide exchange factor 3 (EPAC1) (AID 1645880); further: nearly all actives have a fitted effect of over 55% in size; further: potency means the concentration at half of the fitted maximal effect
Sequence of Rap guanine nucleotide exchange factor 3 (Homo sapiens) (O95398 whole entry, looked up): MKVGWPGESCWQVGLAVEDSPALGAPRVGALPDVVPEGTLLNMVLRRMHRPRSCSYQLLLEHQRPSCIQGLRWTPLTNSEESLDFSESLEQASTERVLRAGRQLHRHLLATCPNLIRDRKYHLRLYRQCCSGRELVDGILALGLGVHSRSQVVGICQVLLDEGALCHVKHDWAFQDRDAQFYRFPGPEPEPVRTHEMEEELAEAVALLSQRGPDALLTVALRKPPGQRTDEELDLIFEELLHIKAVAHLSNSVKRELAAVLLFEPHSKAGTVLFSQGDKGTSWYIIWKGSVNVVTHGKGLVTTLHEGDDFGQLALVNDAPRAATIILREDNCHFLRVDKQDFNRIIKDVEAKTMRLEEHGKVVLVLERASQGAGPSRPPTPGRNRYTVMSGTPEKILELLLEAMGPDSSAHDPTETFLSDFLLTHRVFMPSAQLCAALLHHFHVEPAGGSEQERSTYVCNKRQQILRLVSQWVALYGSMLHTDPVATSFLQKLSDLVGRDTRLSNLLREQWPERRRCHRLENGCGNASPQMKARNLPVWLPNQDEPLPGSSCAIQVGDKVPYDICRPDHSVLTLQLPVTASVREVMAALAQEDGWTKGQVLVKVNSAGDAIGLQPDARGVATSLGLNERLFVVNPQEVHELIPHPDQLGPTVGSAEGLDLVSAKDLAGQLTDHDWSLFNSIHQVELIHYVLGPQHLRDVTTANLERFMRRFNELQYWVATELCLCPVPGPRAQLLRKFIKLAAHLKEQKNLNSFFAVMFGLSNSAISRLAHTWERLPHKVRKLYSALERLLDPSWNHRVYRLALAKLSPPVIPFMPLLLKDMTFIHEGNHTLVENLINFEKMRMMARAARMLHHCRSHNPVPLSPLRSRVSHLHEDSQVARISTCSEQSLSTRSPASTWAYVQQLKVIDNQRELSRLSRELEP
Outline: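 Nucleotide exchange uses 100 nM EPAC1, 250 nM RAP1B-BODIPY-GDP and 50 uM GDP, with compounds in a concentration-titration series. After 5 min at room temperature, fluorescence (480 nm ex/540 nm em) is read every 5 min for 30 min. Data are normalized to control ATA and DMSO.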

[2] = target: Rap guanine nucleotide exchange factor 3 (Homo sapiens) (UniProt O95398); test: Confirmatory qHTS for agonist of cAMP-regulated guanine nucleotide exchange factor 3 (EPAC1) (AID 1645881); further: nearly all actives have a fitted effect of over 75% in size; further: potency means the concentration at half of the fitted maximal effect;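 on activation: EPAC1 catalysed release of BODIPY-GDP from Rap1B seen as fluorescence loss; 100% = effect of cAMP agonist control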
[3] = target: Rap guanine nucleotide exchange factor 4 (Homo sapiens) (UniProt Q8WZA2); test: Confirmatory qHTS for agonist of cAMP-regulated guanine nucleotide exchange factor 4 (EPAC2) (AID 1645884);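 further: nucleotide exchange releases bodipy-GDP from Rap1 and this lowers its fluorescence; nearly all actives have a fitted effect of over 65% in size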; further: potency means the concentration at half of the fitted maximal effect; on activation: on the % scale 0 is the no-effect control and ±100 the full control effect
Sequence of Rap guanine nucleotide exchange factor 4 (Homo sapiens) (Q8WZA2 whole entry, looked up): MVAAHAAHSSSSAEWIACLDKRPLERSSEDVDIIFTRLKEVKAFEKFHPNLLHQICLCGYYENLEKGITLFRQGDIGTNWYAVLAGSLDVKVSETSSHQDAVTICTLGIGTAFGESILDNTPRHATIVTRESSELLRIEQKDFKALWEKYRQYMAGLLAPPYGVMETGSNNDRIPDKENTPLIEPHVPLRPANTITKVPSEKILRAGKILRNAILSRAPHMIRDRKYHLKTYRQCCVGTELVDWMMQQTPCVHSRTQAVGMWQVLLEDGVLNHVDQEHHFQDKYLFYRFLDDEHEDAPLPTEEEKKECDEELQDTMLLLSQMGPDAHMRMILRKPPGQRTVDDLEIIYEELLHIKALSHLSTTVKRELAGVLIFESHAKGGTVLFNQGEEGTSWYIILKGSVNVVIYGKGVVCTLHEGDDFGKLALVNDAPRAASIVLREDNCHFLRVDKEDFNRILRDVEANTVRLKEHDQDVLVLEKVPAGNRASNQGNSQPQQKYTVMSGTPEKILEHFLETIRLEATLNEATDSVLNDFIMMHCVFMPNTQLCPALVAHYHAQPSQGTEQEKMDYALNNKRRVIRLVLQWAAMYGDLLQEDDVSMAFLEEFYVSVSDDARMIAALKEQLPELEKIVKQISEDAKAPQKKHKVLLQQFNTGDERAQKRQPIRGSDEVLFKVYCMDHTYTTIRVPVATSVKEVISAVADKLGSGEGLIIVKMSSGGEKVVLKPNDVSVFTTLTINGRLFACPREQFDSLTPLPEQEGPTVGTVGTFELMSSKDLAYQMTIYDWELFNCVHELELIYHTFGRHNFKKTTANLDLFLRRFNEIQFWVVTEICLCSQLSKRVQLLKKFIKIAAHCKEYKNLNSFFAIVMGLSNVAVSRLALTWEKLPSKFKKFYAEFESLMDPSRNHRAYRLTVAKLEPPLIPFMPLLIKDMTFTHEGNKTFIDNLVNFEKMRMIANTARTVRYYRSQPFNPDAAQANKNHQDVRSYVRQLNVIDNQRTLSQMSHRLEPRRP

[4] = target: Rap guanine nucleotide exchange factor 4 (Homo sapiens) (UniProt Q8WZA2); test: Confirmatory qHTS for antagonist of cAMP-regulated guanine nucleotide exchange factor 4 (EPAC2) (AID 1645885); further: nearly all actives have a fitted effect of over 25% in size; further: potency means the concentration at half of the fitted maximal effect; on activity change, negative = inhibition: on the % scale 0 is the no-effect control and ±100 the full control effect
[5] = target: Rap guanine nucleotide exchange factor 3 (Homo sapiens) (UniProt O95398); test: Counterscreen qHTS for antagonist of cAMP-regulated guanine nucleotide exchange factor 3 (EPAC1) (AID 1645888);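 further: fluorescence loss as bound BODIPY-GDP is released from Rap1B; % of control where 0% means no effect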
Outline: (§1)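 Measured: fluorescence of BODIPY-GDP bound to Rap1B, which falls as exchange proceeds. Conditions include 50 uM competing GDP, 5 and 30 min reads, and a later cAMP challenge for antagonist detection.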

[6] = target: Rap guanine nucleotide exchange factor 3 (Homo sapiens) (UniProt O95398); test: Counterscreen qHTS for agonist of cAMP-regulated guanine nucleotide exchange factor 3 (EPAC1) (AID 1645889); further: nearly all actives have a fitted effect of over 40% in size; further: potency means the concentration at half of the fitted maximal effect; on activation: % of control where 0% means no effect
Outline: as §1

C=CCc1ccccc1Oc1cc(OC)nc(N)n1
inactive: Potency [1] | Potency [2] | activation [3] -1.65% [at 17.1 µM, percent relative to cAMP agonist control] | Potency [4] | activity change, negative = inhibition [5] -22.4% [at 30.8 µM] | activation [6] -1.76% [at 30.8 µM]

CCc1ccc(-c2nc(CS(=O)CC(=O)NCc3cccnc3)c(C)o2)cc1 (stereo not drawn)
inactive: Potency [1] | Potency [2] | Potency [3] | Potency [4] | Potency [5] | Potency [6]

CCCc1[nH]nc2c1C(c1cccnc1)C(C#N)=C(N)O2 (stereo not drawn)
inactive: Potency [1] | Potency [2] | activation [3] 5.78% [at 17.1 µM, percent relative to cAMP agonist control] | Potency [4] | activity change, negative = inhibition [5] -9.67% [at 30.8 µM] | activation [6] -0.109% [at 30.8 µM]

CC(C)CCOc1ccc(C2(C)NC(=O)N(CN3CCOCC3)C2=O)cc1 (stereo not drawn)
inactive: Potency [1] | Potency [2] | Potency [3] | Potency [4] | Potency [5] | Potency [6]

COc1ccc(N2CCN(C(=O)c3sc4nc(-c5ccc(F)cc5)cn4c3C)CC2)cc1
inactive: Potency [1] | Potency [2] | Potency [3] | Potency [4] | Potency [5] | Potency [6]

O=C(N/N=C/c1cc(Br)c(O)c(Br)c1)c1cc2c(ccc3ccccc32)o1
inactive: Potency [2] | activation [3] -5.24% [at 17.1 µM, percent relative to cAMP agonist control] | Potency [4] | activity change, negative = inhibition [5] -6.71% [at 30.8 µM] | activation [6] 1.28% [at 30.8 µM]
active: Potency [1] 39.8 µM

O=C(COC(=O)c1cccc(-n2cnnn2)c1)c1ccc(F)cc1
inactive: Potency [1] | Potency [2] | activation [3] 8.21% [at 17.1 µM, percent relative to cAMP agonist control] | Potency [4] | activity change, negative = inhibition [5] -3.01% [at 30.8 µM] | activation [6] 4.41% [at 30.8 µM]

CCc1nc2c(OCc3ccc(C#N)cc3)cccn2c1N(C)C(=O)c1ccc(C)cc1
active: Potency [4] 19 µM
inactive: Potency [1] | Potency [2] | Potency [3] | Potency [5] | Potency [6]

CCOc1cc(/C=C2\C(=N)N3N=C(S(=O)(=O)CC)SC3=NC2=O)ccc1OC(=O)c1ccco1
inactive: Potency [2] | Potency [3] | Potency [4] | Potency [5] | Potency [6]
active: Potency [1] 30.1 µM

CCC(NS(=O)(=O)c1ccc2c(c1)NC(=O)C(C)C(=O)N2)c1cccs1 (stereo not drawn)
inactive: Potency [1] | Potency [2] | Potency [3] | Potency [4] | Potency [5] | Potency [6]

O=C1C=C(N2CCOCC2)c2ccccc2C1=O
inactive: Potency [2] | activation [3] -3.17% [at 17.1 µM, percent relative to cAMP agonist control] | Potency [4] | activity change, negative = inhibition [5] -11.6% [at 30.8 µM] | activation [6] 26.3% [at 30.8 µM]
active: Potency [1] 39.8 µM

O/C=c1\ccc2cccc3nc(C(F)(F)F)nc1c23
inactive: Potency [1] | Potency [4] | Potency [5]
active: Potency [2] 100 µM | Potency [3] 100 µM | Potency [6] 39.8 µM

O=C(C[n+]1cc(Br)cc2ccccc21)c1ccc(F)cc1
inactive: Potency [1] | Potency [2] | activation [3] 1.58% [at 17.1 µM, percent relative to cAMP agonist control] | Potency [4] | activity change, negative = inhibition [5] 9.18% [at 30.8 µM] | activation [6] 21% [at 30.8 µM]

CCCCn1c(N)c(N(CC(C)C)C(=O)C2CCN(C(=O)c3ccc(Cl)cc3)CC2)c(=O)[nH]c1=O
inactive: Potency [1] | Potency [2] | Potency [3] | Potency [4] | Potency [5] | Potency [6]

CC(=O)N1CCc2cc(CNC(=O)c3ccccc3Br)ccc21
inactive: Potency [1] | Potency [2] | Potency [3] | Potency [4] | Potency [5] | Potency [6]

Cn1c(COc2ccc(Cl)cc2)nc2ccccc2c1=O
active: Potency [1] 25.1 µM
inactive: Potency [2] | activation [3] 4.13% [at 17.1 µM, percent relative to cAMP agonist control] | Potency [4] | activity change, negative = inhibition [5] 1.04% [at 30.8 µM] | activation [6] 5.9% [at 30.8 µM]

CCC(C)NC(=O)Cn1c(=O)n(CCCCCC(=O)Nc2ccccc2)c(=O)c2sccc21 (stereo not drawn)
inactive: Potency [1] | Potency [2] | Potency [3] | Potency [4] | Potency [5] | Potency [6]

Cc1ccc(S(=O)(=O)N2CCN(C(=O)CC(C)n3nc(C)c(Cl)c3C)CC2)cc1 (stereo not drawn)
inactive: Potency [1] | Potency [2] | activation [3] 1.58% [at 17.1 µM, percent relative to cAMP agonist control] | Potency [4] | activity change, negative = inhibition [5] 13.5% [at 30.8 µM] | activation [6] 6.22% [at 30.8 µM]

Cc1ccccc1N(CC(=O)NC1CCCC1)C(=O)c1csnn1
inactive: Potency [1] | Potency [2] | activation [3] -0.443% [at 17.1 µM, percent relative to cAMP agonist control] | Potency [4] | activity change, negative = inhibition [5] -9.99% [at 30.8 µM] | activation [6] -0.253% [at 30.8 µM]

COc1cc2cncc(Cc3ccc(Cl)cc3)c2cc1OC
inactive: Potency [1] | Potency [2] | Potency [3] | Potency [4] | Potency [5] | Potency [6]

N#CC1=C(O)C(c2ccccc2)n2c1nc(=O)c1ccccc12 (stereo not drawn)
inactive: Potency [1] | Potency [2] | activation [3] 0.476% [at 17.1 µM, percent relative to cAMP agonist control] | Potency [4] | activity change, negative = inhibition [5] 1.23% [at 30.8 µM] | activation [6] 1.1% [at 30.8 µM]

CCC(C)NC(=O)CS(=O)Cc1nc(-c2ccccc2C)oc1C (stereo not drawn)
inactive: Potency [1] | Potency [2] | Potency [3] | Potency [4] | Potency [5] | Potency [6]

O=C(NC1CCC(O)CC1)c1cccc2cccnc12 (stereo not drawn)
inactive: Potency [1] | Potency [2] | Potency [3] | Potency [4] | Potency [5] | Potency [6]

Cc1ccc(S(=O)(=O)N2C(c3ccc(Cl)c(Cl)c3)CC=C(C(=O)O)C2c2ccc(Cl)cc2)cc1 (stereo not drawn)
active: Potency [1] 84.9 µM
inactive: Potency [2] | Potency [3] | Potency [4] | Potency [5] | Potency [6]

O=C(O)CN1C(=O)/C(=C\c2ccccc2OCc2ccc(Cl)cc2Cl)SC1=S
inactive: Potency [2] | activation [3] -0.613% [at 17.1 µM, percent relative to cAMP agonist control] | Potency [4] | activity change, negative = inhibition [5] -18.8% [at 30.8 µM] | activation [6] 3.68% [at 30.8 µM]
active: Potency [1] 44.7 µM

Cc1nc(N(C)Cc2ccccc2)c2c(C)c(C)sc2n1
inactive: Potency [1] | Potency [2] | activation [3] 3.14% [at 17.1 µM, percent relative to cAMP agonist control] | Potency [4] | activity change, negative = inhibition [5] -24.2% [at 30.8 µM] | activation [6] 11.8% [at 30.8 µM]

COc1cc(C2c3c(oc4ccccc4c3=O)C(=O)N2c2nc(C)c(C)s2)ccc1O (stereo not drawn)
inactive: Potency [1] | Potency [2] | Potency [3] | Potency [4] | Potency [5] | Potency [6]

CC1CCCN(CC(=O)Nc2cc(Cl)ccc2Oc2ccccc2)C1 (stereo not drawn)
inactive: Potency [1] | Potency [2] | Potency [3] | Potency [4] | Potency [5] | Potency [6]

Cc1cc2ccccn2c1C(=O)c1ccc(C#N)cc1
inactive: Potency [1] | Potency [2] | Potency [3] | Potency [4] | Potency [5] | Potency [6]

Cc1cc(C)c(C)c(S(=O)(=O)Nc2cccc(S(=O)(=O)Nc3ccccc3C(=O)O)c2)c1C
active: Potency [1] 39.8 µM
inactive: Potency [2] | activation [3] 4.6% [at 17.1 µM, percent relative to cAMP agonist control] | Potency [4] | activity change, negative = inhibition [5] -6.25% [at 30.8 µM] | activation [6] 0.792% [at 30.8 µM]

COCCNC(=O)CS(=O)Cc1nc(-c2ccc(Cl)cc2)oc1C (stereo not drawn)
inactive: Potency [1] | Potency [2] | activation [3] 3.09% [at 17.1 µM, percent relative to cAMP agonist control] | Potency [4] | activity change, negative = inhibition [5] 7.48% [at 30.8 µM] | activation [6] 14.9% [at 30.8 µM]

Cc1ccc(NC(=O)c2ccc(CN3CC(=O)N4CCCCC4C3=O)cc2)c(C)c1 (stereo not drawn)
inactive: Potency [1] | Potency [2] | Potency [3] | Potency [4] | Potency [5] | Potency [6]

CN(Cc1ccccc1N1CCCC1)C(=O)c1cc2cc(Cl)ccc2o1
inactive: Potency [1] | Potency [2] | Potency [3] | Potency [4] | Potency [5] | Potency [6]
